# Test results: PubChem BioAssay (Tox21)
# Inconclusive results are not listed. Entries that show only a call come without a potency. Values without a mark were called inactive. Active and inactive are the calls of the source. Unless noted, calls follow the shape of the dose curve; as a rule, active = well fitted curve in the direction sought with a large enough effect in the repeat runs; inconclusive = weak or mixed curves; inactive = no such curve, though single readings can be large; an effect the other way counts as inactive or inconclusive.
# How the values were obtained:
# [1] = qHTS assay to identify small molecule agonists of the RXR signaling pathway - cell viability counter screen (AID 1159529); also: nearly all actives have a fitted effect of over 50% in size
# In short: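 Compounds dissolved in DMSO were pinned onto HEK 293T cells carrying a beta-lactamase reporter under RXR-alpha control and incubated 16 hr. Cytotoxicity was then quantified by CellTiter-Glo luminescence.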
# [2] = qHTS assay to identify small molecule antagonists of the retinoid acid receptor (RAR) signaling pathway - cell viability counter screen (AID 1159551); also: nearly all actives have a fitted effect of over 35% in size
# In short: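 Seed C3RL4 cells; next day add compound, then retinol to 1 uM final; incubate 6 h at 37 C; add CellTiter-Glo; read luminescence after 30 min at RT.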
# [3] = qHTS assay to identify small molecule antagonists of the estrogen related receptor (ERR) signaling pathway from Tox21 library - cell viability counter screen (AID 1224834); also: nearly all actives have a fitted effect of over 30% in size; also: potency is read from the fitted curve at half-maximal effect
# In short: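 CellTiter-Fluor fluorescence measured; ERR cells; 17.5 h compound incubation at 37 C; 30 min reagent step.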
# [4] = biological target: Luciferin 4-monooxygenase (Photinus pyralis) (UniProt P08659); assay: qHTS assay to identify small molecule inhibitors of firefly luciferase (AID 1224835); also: nearly all actives have a fitted effect of over 25% in size; also: potency is read from the fitted curve at half-maximal effect
# Sequence of Luciferin 4-monooxygenase (Photinus pyralis) (P08659 whole entry, looked up): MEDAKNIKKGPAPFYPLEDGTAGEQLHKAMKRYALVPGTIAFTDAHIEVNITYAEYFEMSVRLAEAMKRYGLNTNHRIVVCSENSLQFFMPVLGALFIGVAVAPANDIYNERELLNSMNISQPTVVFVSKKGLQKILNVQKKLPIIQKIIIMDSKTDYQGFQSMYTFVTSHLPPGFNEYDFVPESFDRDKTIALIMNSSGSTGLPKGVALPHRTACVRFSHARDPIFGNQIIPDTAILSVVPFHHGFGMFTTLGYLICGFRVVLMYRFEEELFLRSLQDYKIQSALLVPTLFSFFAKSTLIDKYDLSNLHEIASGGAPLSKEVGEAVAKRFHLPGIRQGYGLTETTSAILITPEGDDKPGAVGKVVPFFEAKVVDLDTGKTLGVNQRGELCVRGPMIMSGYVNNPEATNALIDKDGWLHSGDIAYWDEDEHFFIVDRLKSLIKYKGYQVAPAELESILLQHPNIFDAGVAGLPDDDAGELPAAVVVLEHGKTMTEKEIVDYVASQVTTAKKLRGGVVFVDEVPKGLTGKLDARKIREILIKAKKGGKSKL
# In short: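 Biochemical qHTS: compounds run as interplate titrations against purified firefly enzyme, with D-luciferin and ATP each at its KM concentration. Light output recorded by CCD imaging.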
# [5] = qHTS assay to identify small molecule agonists of the constitutive androstane receptor (CAR) signaling pathway - cell viability counter screen (AID 1224836); also: nearly all actives have a fitted effect of over 45% in size
# In short: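 23 h treatment, 37 C, 5% CO2. Cell line: HepG2 stably expressing hCAR with a CYP2B6-2.2kb construct. Co-treatment: PK11195, 0.75 uM final. Read-out: CellTiter-Fluor fluorescence intensity.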
# [6] = biological target: Nuclear receptor subfamily 1 group I member 3 (Homo sapiens) (UniProt Q14994); assay: qHTS assay to identify small molecule antagonists of the constitutive androstane receptor (CAR) signaling pathway (AID 1224838);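 also: HepG2 cells stably expressing hCAR with CYP2B6 luciferase reporter stimulated by CITCO; nearly all actives have a fitted effect of over 40% in size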; also: potency is read from the fitted curve at half-maximal effect
# Sequence of Nuclear receptor subfamily 1 group I member 3 (Homo sapiens) (Q14994 whole entry, looked up): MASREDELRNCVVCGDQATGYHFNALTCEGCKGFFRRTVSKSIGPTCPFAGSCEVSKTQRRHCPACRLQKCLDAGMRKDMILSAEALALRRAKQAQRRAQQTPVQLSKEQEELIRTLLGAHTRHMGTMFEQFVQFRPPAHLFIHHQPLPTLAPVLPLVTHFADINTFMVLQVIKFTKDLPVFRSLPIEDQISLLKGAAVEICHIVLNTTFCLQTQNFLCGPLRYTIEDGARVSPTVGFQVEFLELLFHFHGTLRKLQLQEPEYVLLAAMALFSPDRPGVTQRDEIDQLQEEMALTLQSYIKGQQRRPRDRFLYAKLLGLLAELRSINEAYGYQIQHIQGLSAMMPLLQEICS
# In short: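 Reporter luminescence was quantified after 24 h exposure of hCAR/CYP2B6-2.2kb double-stable HepG2 cells to compounds at 15 concentrations in the presence of 50 nM CITCO final.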
# [7] = biological target: Nuclear receptor subfamily 1 group I member 3 (Homo sapiens) (UniProt Q14994); assay: qHTS assay to identify small molecule agonists of the constitutive androstane receptor (CAR) signaling pathway (AID 1224839);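 also: HepG2 cells stably carrying human CAR and a CYP2B6 luciferase reporter; nearly all actives have a fitted effect of over 15% in size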
# In short: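 Compounds tested at 15 concentrations on HepG2 cells stably harbouring hCAR and CYP2B6-2.2kb reporter constructs, co-treated with PK11195 (0.75 uM final), 24 h at 37 C; luminescent reporter signal quantified.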
# [8] = qHTS assay to identify small molecule antagonists of the estrogen related receptor signaling pathway with the pleiotropic PPARgamma coactivator (PGC) from Tox21 10K library - cell viability counter screen (AID 1224840; active = well fitted cell-killing curve with a large enough effect in the repeat runs, not every such curve was filed as active; also: nearly all actives have a fitted effect of over 40% in size; also: potency is read from the fitted curve at half-maximal effect)
# In short: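 Here the PGC/ERR cells serve as a cytotoxicity control: they are exposed to compounds for 17.5 hours at 37 C, and live-cell signal is quantified using CellTiter-Fluor fluorescence.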
# [9] = biological target: Thyrotropin receptor (Homo sapiens) (UniProt P16473); assay: qHTS assay to identify small molecule agonists of the thyroid stimulating hormone receptor (TSHR) signaling pathway (AID 1224843; calls by dose curve; also: nearly all actives have a fitted effect of over 45% in size)
# Sequence of Thyrotropin receptor (Homo sapiens) (P16473 whole entry, looked up): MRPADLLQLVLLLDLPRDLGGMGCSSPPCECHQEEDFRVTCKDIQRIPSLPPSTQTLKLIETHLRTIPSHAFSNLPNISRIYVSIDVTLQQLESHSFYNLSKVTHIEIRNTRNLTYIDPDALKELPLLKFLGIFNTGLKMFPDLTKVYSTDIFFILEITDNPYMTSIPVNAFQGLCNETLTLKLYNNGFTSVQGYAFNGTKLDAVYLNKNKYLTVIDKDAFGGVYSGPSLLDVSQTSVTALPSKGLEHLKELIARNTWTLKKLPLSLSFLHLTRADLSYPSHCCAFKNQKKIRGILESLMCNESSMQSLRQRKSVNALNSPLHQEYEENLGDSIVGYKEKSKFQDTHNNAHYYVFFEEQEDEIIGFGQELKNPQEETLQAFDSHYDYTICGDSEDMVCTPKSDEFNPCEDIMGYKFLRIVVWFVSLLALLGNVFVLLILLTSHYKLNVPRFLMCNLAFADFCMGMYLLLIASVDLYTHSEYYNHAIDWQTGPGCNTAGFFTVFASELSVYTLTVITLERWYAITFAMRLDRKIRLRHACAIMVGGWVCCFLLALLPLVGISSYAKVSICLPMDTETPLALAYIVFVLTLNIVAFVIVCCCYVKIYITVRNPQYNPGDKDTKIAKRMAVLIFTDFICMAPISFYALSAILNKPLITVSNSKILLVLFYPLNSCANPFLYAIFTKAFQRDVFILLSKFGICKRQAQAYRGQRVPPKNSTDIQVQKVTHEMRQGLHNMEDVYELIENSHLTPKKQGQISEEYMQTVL
# In short: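 TSHR-HEK293 cells in agonist mode, 30 min room-temperature step, then cAMP measured by competitive HTRF (cAMP-d2 with anti-cAMP cryptate) after 1 h at room temperature. Tested at 15 concentrations in triplicate.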
# [10] = qHTS assay to identify small molecule antagonists of the retinoic acid receptor (RAR) signaling pathway (AID 1159552; also: nearly all actives have a fitted effect of over 50% in size; also: potency is read from the fitted curve at half-maximal effect)
# In short: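 Test chemicals and DMSO controls were pin-transferred onto C3RL4 cells a day after seeding; retinol (1 uM final) followed at once. Luminescent reporter output was quantified after 6 hr of co-incubation and 30 min with detection reagent.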
# [11] = qHTS assay to identify small molecule agonists of the retinoic acid receptor (RAR) signaling pathway (AID 1159553); settings: C3RL4 RARE luciferase reporter, agonist, 6 h; activation: at 73.3 µM (top of the series) unless noted
# In short: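 Activation of retinol signaling was monitored via a RARE luciferase reporter in C3RL4 cells. After 6 hr compound treatment at 37 C, detection reagent was added for 30 min at room temperature before luminescence reading.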
# [12] = qHTS assay to identify small molecule antagonists of the estrogen related receptor (ERR) signaling pathway - cell viability counter screen (AID 1224818);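 also: viability measured after 17.5 h of compound exposure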
# In short: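 In the same ERR cell assay, compound-treated wells (17.5 h, 37 C) were multiplexed with a fluorogenic viability reagent, CellTiter-Fluor, read after 30 min to flag cytotoxic substances.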
# [13] = qHTS assay to identify small molecule antagonists of the estrogen related receptor signaling pathway with the pleiotropic PPARgamma coactivator (PGC) cell viability counter screen (AID 1224822)
# In short: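 Compounds in DMSO, with positive and negative controls, were applied to PGC/ERR cells (2,000/well) and left 17.5 h at 37 C before CellTiter-Fluor detection.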
# [14] = qHTS assay to identify small molecule antagonists of the constitutive androstane receptor (CAR) signaling pathway - cell viability counter screen (AID 1224837); also: nearly all actives have a fitted effect of over 45% in size
# In short: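 Using CellTiter-Fluor, viability is scored in HepG2 cells stably carrying hCAR and a 2.2kb CYP2B6 reporter after 23 hr compound exposure across 15 concentrations, with CITCO present at 50 nM.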
# [15] = qHTS assay to identify small molecule antagonists of the estrogen related receptor signaling pathway with the pleiotropic PPARgamma coactivator (PGC) from Tox21 10K library (AID 1224841; call rule not given here; also: actives are mostly falling curves and most rising ones were filed inactive; nearly all actives have a fitted effect of over 50% in size)
# In short: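 Each well held 2,000 PGC/ERR cells, pre-incubated six hours (37 C, 5% CO2). Test substances in DMSO were added by pin tool and left for 18 h at 37 C before luciferase detection by One-Glo.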
# [16] = qHTS assay to identify small molecule agonists of the estrogen related receptor signaling pathway with the pleiotropic PPARgamma coactivator (PGC) from Tox21 10K library (AID 1224842); also: nearly all actives have a fitted effect of over 15% in size; also: potency is read from the fitted curve at half-maximal effect
# In short: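 PGC/ERR reporter cell line, 2,000 cells per well, incubated 6 h at 37 C before 23 nL compound in DMSO was added. After 18 h at 37 C, One-Glo luminescence read following 30 min at room temperature.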
# [17] = qHTS assay to identify small molecule antagonists of the estrogen related receptor (ERR) signaling pathway (AID 1224819;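 also: luminescence from an ERR-driven luciferase reporter measured with One-Glo reagent; nearly all actives have a fitted effect of over 50% in size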)
# In short: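 qHTS in ERR cells, 2,000/well, 1536 format. Cpd (DMSO) added after 6 h settle, 18 h 37 C. One-Glo luminescence, 30 min RT.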
# [18] = qHTS assay to identify small molecule agonists of the estrogen related receptor (ERR) signaling pathway (AID 1224820)
# In short: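 Cells: ERR line from NTP, 2,000/well. Pre-incubation 6 h, 37 C/5% CO2. Compound (DMSO) pin transfer, 18 h 37 C. One-Glo, 30 min RT, luminescence.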
# [19] = system: estrogen-related receptor alpha (ERRalpha) with PGC-1alpha coactivator, human; assay: qHTS assay to identify small molecule antagonists of the estrogen related receptor signaling pathway with the pleiotropic PPARgamma coactivator (PGC) (AID 1224821; calls by dose curve)
# In short: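 Luminescent read-out (One-Glo, 30 min at room temperature) following 18 h treatment of PGC/ERR cells at 37 C with compounds delivered in DMSO. Cells had settled 6 h at 37 C/5% CO2 before dosing.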
# [20] = qHTS assay to identify small molecule agonists of the estrogen related receptor signaling pathway with the pleiotropic PPARgamma coactivator (PGC) (AID 1224823)
# In short: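 Steps: plate PGC/ERR cells at 2,000 cells/well; incubate 6 h, 37 C/5% CO2; pin-transfer compounds (DMSO); incubate 18 h, 37 C; add One-Glo; 30 min RT; read luminescence.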
smiles,measurement,setting,value
OC1CCCc2ccccc21 (configuration not stated),Potency,[1],inactive
same,Potency,[2],inactive
same,Potency,[3],inactive
same,Potency,[4],inactive
same,Potency,[5],inactive
same,Potency,[6],inactive
same,Potency,[7],inactive
same,Potency,[8],inactive
same,Potency,[9],inactive
Oc1ccccc1O,Potency,[1],inactive
same,Potency,[10],inactive
same,Potency,[11],inactive
same,outcome,[12],inactive
same,Potency,[13],inactive
same,Potency,[3],43.8 µM (active)
same,Potency,[4],inactive
same,Potency,[5],inactive
same,Potency,[14],inactive
same,Potency,[6],inactive
same,Potency,[9],inactive
Cc1nc(-c2ccc(Cl)cc2)oc1COC(C)(C)C(=O)O,Potency,[1],inactive
same,Potency,[2],inactive
same,Potency,[3],inactive
same,Potency,[4],inactive
same,Potency,[5],inactive
same,Potency,[6],inactive
same,Potency,[7],inactive
same,Potency,[8],inactive
same,Potency,[15],inactive
same,Potency,[16],inactive
same,Potency,[9],inactive
c1ccc(C(O[C@@H]2CCCN(CCc3ccc4c(c3)OCO4)C2)c2ccccc2)cc1,Potency,[1],inactive
same,Potency,[2],inactive
same,Potency,[4],inactive
same,Potency,[5],inactive
same,Potency,[14],inactive
CCC(C)[O-].CCC(C)[O-].CCOC(=O)/C=C(/C)[O-].[Al+3],Potency,[1],inactive
same,Potency,[10],inactive
same,Potency,[11],inactive
same,Potency,[3],inactive
same,Potency,[5],inactive
same,Potency,[14],inactive
same,Potency,[8],inactive
same,Potency,[9],inactive
CN(C)CCN1CCN(c2cccc(Cl)c2)C1=O,Potency,[1],inactive
same,Potency,[2],inactive
same,Potency,[3],inactive
same,Potency,[4],inactive
same,Potency,[5],inactive
same,Potency,[6],inactive
same,Potency,[7],inactive
same,Potency,[8],inactive
same,Potency,[9],inactive
S=C([S-])NCCNC(=S)[S-].S=C([S-])NCCNC(=S)[S-].[Mn+2].[Zn+2],Potency,[1],inactive
same,Potency,[2],inactive
same,Potency,[4],15.5 µM (active)
same,Potency,[14],inactive
same,Potency,[8],inactive
same,Potency,[9],inactive
CCCCCCCC/C=C\CCCCCCCCN,Potency,[1],inactive
same,Potency,[3],inactive
same,Potency,[4],inactive
same,Potency,[5],inactive
same,Potency,[14],inactive
same,Potency,[6],inactive
same,Potency,[7],inactive
same,Potency,[8],inactive
same,Potency,[15],inactive
same,Potency,[16],inactive
same,Potency,[9],inactive
CC1=CCC(=C(C)C)CC1,Potency,[1],inactive
same,Potency,[2],inactive
same,Potency,[3],inactive
same,Potency,[4],inactive
same,Potency,[5],inactive
same,Potency,[6],inactive
same,Potency,[7],inactive
same,Potency,[8],inactive
O=[N+]([O-])c1cccc(C(F)(F)F)c1,Potency,[1],inactive
same,Potency,[2],inactive
same,Potency,[3],inactive
same,Potency,[4],inactive
same,Potency,[5],inactive
same,Potency,[14],inactive
same,Potency,[8],inactive
same,Potency,[9],inactive
Cc1cc(C(C)(C)C)cc(C)c1CC1=NCCN1,Potency,[2],inactive
same,Potency,[10],inactive
same,Potency,[11],inactive
same,outcome,[12],inactive
same,Potency,[17],inactive
same,outcome,[18],inactive
same,Potency,[19],inactive
same,Potency,[13],inactive
same,outcome,[20],inactive
same,Potency,[3],inactive
same,Potency,[4],inactive
same,Potency,[5],inactive
same,Potency,[14],inactive
same,Potency,[6],inactive
same,Potency,[7],inactive
same,Potency,[8],inactive
same,Potency,[15],inactive
same,Potency,[16],inactive
same,Potency,[9],inactive
COc1c(C)c2c(c(O)c1C/C=C(\C)CCC(=O)OCCN1CCOCC1)C(=O)OC2,Potency,[2],inactive
same,Potency,[10],inactive
same,Potency,[11],inactive
same,Potency,[4],inactive
same,Potency,[5],inactive
same,Potency,[14],inactive
same,Potency,[6],1.06 µM (active)
same,Potency,[7],inactive
same,Potency,[8],inactive
same,Potency,[15],inactive
same,Potency,[16],0.237 µM (active)
same,Potency,[9],inactive
CCCCCC(C)OC(=O)COc1ccc(Cl)c2cccnc12 (configuration not stated),Potency,[2],inactive
same,Potency,[10],inactive
same,Potency,[11],inactive
same,Potency,[4],inactive
same,Potency,[5],inactive
same,Potency,[14],inactive
same,Potency,[6],inactive
same,Potency,[7],inactive
same,Potency,[8],inactive
O=C1NC(=O)[C@@H]2CC=CC[C@H]12,Potency,[2],inactive
same,Potency,[10],inactive
same,Potency,[11],inactive
same,Potency,[3],inactive
same,Potency,[5],inactive
same,Potency,[14],inactive
same,Potency,[6],inactive
same,Potency,[7],inactive
same,Potency,[8],inactive
same,Potency,[9],inactive
CCc1oc2ccccc2c1C(=O)c1cc(I)c(O)c(I)c1,Potency,[2],inactive
same,Potency,[10],inactive
same,Potency,[11],inactive
same,Potency,[4],inactive
same,Potency,[5],inactive
same,Potency,[14],inactive
same,Potency,[8],inactive
same,Potency,[9],inactive
O=[N+]([O-])c1ccc(F)c(Cl)c1,Potency,[2],inactive
same,Potency,[10],inactive
same,Potency,[11],inactive
same,Potency,[3],inactive
same,Potency,[4],inactive
same,Potency,[5],inactive
same,Potency,[14],inactive
same,Potency,[6],inactive
same,Potency,[7],inactive
same,Potency,[8],inactive
same,Potency,[9],inactive
Nc1ccc(C(=O)O)c(O)c1,Potency,[2],inactive
same,Potency,[10],inactive
same,Potency,[11],inactive
same,Potency,[4],inactive
same,Potency,[5],inactive
same,Potency,[14],inactive
same,Potency,[6],inactive
same,Potency,[7],inactive
same,Potency,[8],inactive
same,Potency,[15],inactive
same,Potency,[16],inactive
same,Potency,[9],inactive
C[C@@H](O)[C@H](N)C(=O)O,"activity change, negative = cytotoxicity",[2],-1.86% [at 19 µM]
same,"activity, negative = inhibition",[10],42.8% [at 19 µM]
same,Potency,[11],inactive
same,"viability change, negative = cytotoxic",[3],0.354% [at 19 µM]
same,"activity change, negative = inhibition",[4],1.37% [at 23.6 µM]
same,"viability change, negative = cytotoxic",[5],-1.25% [at 19 µM]
same,"activity, negative = inhibition",[6],17.3% [at 19 µM]
same,activation,[7],-3.11% [at 19 µM]
same,"viability change, negative = cytotoxic",[8],0.388% [at 19 µM]
CCOC(=O)c1ccc(C2CCC(NC[C@H](O)COc3ccc(O)c(NS(C)(=O)=O)c3)CC2)cc1 (some centres not stated),Potency,[2],inactive
same,Potency,[10],56.4 µM (active)
same,Potency,[11],inactive
same,Potency,[3],63.3 µM (active)
same,Potency,[4],inactive
same,Potency,[5],inactive
same,Potency,[6],inactive
same,Potency,[7],inactive
same,Potency,[8],63.3 µM (active)
same,Potency,[15],inactive
same,Potency,[16],inactive
CCCCC(CC)CN1CN(CC(CC)CCCC)CC(C)(N)C1 (configuration not stated),Potency,[2],inactive
same,Potency,[10],inactive
same,Potency,[11],inactive
same,Potency,[3],inactive
same,Potency,[4],inactive
same,Potency,[5],inactive
same,Potency,[14],inactive
same,Potency,[8],inactive
same,Potency,[15],inactive
same,Potency,[16],inactive
